Experimental data from PubChem BioAssay (NCATS).
Results filed as inconclusive are left out. Active and inactive are the calls of the source. Unless noted, calls follow the shape of the full dose curve.

What was measured:
[1] = target: Peroxisome proliferator-activated receptor delta (Homo sapiens) (UniProt Q03181); test: qHTS assay for small molecule agonists of peroxisome proliferator-activated receptor delta signaling (AID 588534);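 also: 0% = DMSO basal wells and 100% = positive control agonist at 10 µM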
Summary of the method: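 EC50 and efficacy values derive from Hill fits of a concentration series in a beta-lactamase reporter cell assay. Exposure is 18 hrs at 37 C, with CCF4 fluorescence as the readout.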

[2] = qHTS for Inhibitors of the Functional Ribonucleoprotein Complex (vRNP) of Lassa (LASV) Arenavirus: LASV Primary Screen - GLuc reporter signal (AID 1347082; calls by dose curve; tested in HEK293 reporter line; also: nearly all actives have a fitted effect of over 60% in size; also: potency is read from the fitted curve at half-maximal effect)
[3] = qHTS for Inhibitors of the Functional Ribonucleoprotein Complex (vRNP) of Lassa (LASV) Arenavirus: Viability assay - alamar blue signal for LASV Primary Screen (AID 1347083; calls by dose curve; tested in HEK293 reporter line; also: nearly all actives have a fitted effect of over 80% in size; also: potency is read from the fitted curve at half-maximal effect)
[4] = qHTS for Inhibitors of the Functional Ribonucleoprotein Complex (vRNP) of Lymphocytic Choriomeningitis Arenaviruses (LCMV): Viability assay - alamar blue signal for LCMV Primary Screen (AID 1347085; calls by dose curve; tested in HEK293 reporter line; also: nearly all actives have a fitted effect of over 80% in size; also: potency is read from the fitted curve at half-maximal effect)
[5] = target: Nucleoprotein (Lymphocytic choriomeningitis virus (strain Armstrong)) (UniProt P09992); test: qHTS for Inhibitors of the Functional Ribonucleoprotein Complex (vRNP) of Lymphocytic Choriomeningitis Arenaviruses (LCMV): LCMV Primary Screen - GLuc reporter signal (AID 1347086); also: nearly all actives have a fitted effect of over 70% in size; also: potency is read from the fitted curve at half-maximal effect
[6] = target: Bile acid receptor (Homo sapiens) (UniProt Q96RI1); test: qHTS assay for small molecule agonists of farnesoid X receptor signaling (AID 588527); conditions: HEK293T FXR-UAS-bla, beta-lactamase ratio, 16 h; activation: stronger effect = higher value;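 also: series mostly up to about 77 µM; 0% = vehicle basal and 100% = reference agonist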
Summary of the method: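 Agonist-mode beta-lactamase reporter in GeneBLAzer FXR-UAS-bla HEK293T cells, titration up to 92 uM, 16 h exposure at 37 C, CCF4 fluorescence. Response scaled to DMSO (0%) and 100 uM chenodeoxycholic acid (100%), then Hill-fitted for EC50 and efficacy.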

[7] = target: Alpha-galactosidase (Coffea arabica) (UniProt Q42656); test: Counterscreen for Glucocerebrosidase Inhibitors: qHTS Assay for Coffee Bean alpha-Galactosidase at pH 4.5 (AID 957; active = well fitted curve in the direction sought with a large enough effect; an effect the other way counts as inactive or inconclusive;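 also: series mostly up to about 77 µM; plate controls were enzyme alone for no effect and no enzyme for full effect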)
Summary of the method: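 Quantitative HTS of compounds (0.7 nM to 77 uM) against coffee bean alpha-galactosidase at pH 4.5, measuring 4-methylumbelliferone fluorescence released from 80 uM substrate.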

[8] = target: Alpha-galactosidase (Coffea arabica) (UniProt Q42656); test: Counterscreen for Glucocerebrosidase Inhibitors: qHTS Assay for Coffee Bean alpha-Galactosidase at pH 5.9 (AID 998; active = well fitted curve in the direction sought with a large enough effect; an effect the other way counts as inactive or inconclusive;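 also: plate controls were uninhibited enzyme for no effect and no-enzyme basal signal for full effect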)
Summary of the method: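 Enzyme 2 nM + cpd (0.7 nM–77 uM titration) + 4-MU-alpha-Gal 80 uM, pH 5.9 citrate/Tween-20, RT 20 min, NaOH/glycine stop pH 10, fluor 365/440. Normalized to no-enzyme and full-activity controls; Hill-fit AC50.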

[9] = Inducers of the Endoplasmic Reticulum Stress Response (ERSR) in human glioma: Validation (AID 504836; active = well fitted curve in the direction sought with a large enough effect; an effect the other way counts as inactive or inconclusive; also: 0% is about no effect)
Summary of the method: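 Stably transfected U87-MG glioma cells carrying a GRP78-based luciferase sensor; 16 h compound incubation. Luminescence end-point read 10 min after Bright-Glo addition at room temperature.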

[10] = target: Ubiquitin carboxyl-terminal hydrolase 1 (Homo sapiens) (UniProt O94782); test: Inhibitors of USP1/UAF1: Pilot qHTS (AID 504865; active = well fitted curve in the direction sought with a large enough effect; an effect the other way counts as inactive or inconclusive;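 also: rhodamine fluorescence freed from ubiquitin-rhodamine substrate followed over time; top concentration of the series differs between compounds; % is scaled to controls: 0 for no effect and ±100 for the full control effect; nearly all actives have a fitted effect of over 35% in size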)
Summary of the method: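 USP1/UAF1 complex at 1 nM preincubated 15 min at room temperature with compound, then Ub-Rho substrate added at 150 nM final. Fluorescence (480/540 nm) read kinetically in 50 mM HEPES pH 7.8, 0.5 mM EDTA, 1 mM TCEP, 0.1 mg/ml BSA, 0.01% Tween-20.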

[11] = S16 Schwann cell PMP22 intronic element beta-lactamase assay (AID 624044); also: potency is read from the fitted curve at half-maximal effect; nearly all actives have a fitted effect of over 15% in size
Summary of the method: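 Beta-lactamase reporter under a PMP22 intronic regulatory element in stable S16 rat Schwann cells; 24 h compound exposure. 460 nm blue signal normalized between DMSO (0%) and potassium clavulanate, with 535 nm FRET tracking viability; curves classed by r2 and response.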

Sequence of Bile acid receptor (Homo sapiens) (Q96RI1 whole entry, looked up): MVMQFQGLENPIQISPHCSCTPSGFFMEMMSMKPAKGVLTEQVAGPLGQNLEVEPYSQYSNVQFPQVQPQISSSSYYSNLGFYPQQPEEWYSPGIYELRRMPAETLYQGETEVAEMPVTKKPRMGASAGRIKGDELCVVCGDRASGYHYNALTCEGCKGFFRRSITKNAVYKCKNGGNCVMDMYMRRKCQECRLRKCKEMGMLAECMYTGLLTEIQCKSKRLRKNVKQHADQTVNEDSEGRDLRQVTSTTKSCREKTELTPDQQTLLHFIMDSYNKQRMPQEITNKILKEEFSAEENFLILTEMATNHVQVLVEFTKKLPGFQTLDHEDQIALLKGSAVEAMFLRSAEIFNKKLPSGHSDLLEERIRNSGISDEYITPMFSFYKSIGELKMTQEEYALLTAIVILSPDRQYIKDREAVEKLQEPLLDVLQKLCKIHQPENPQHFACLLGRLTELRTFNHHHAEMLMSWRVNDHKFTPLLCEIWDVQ
Sequence of Peroxisome proliferator-activated receptor delta (Homo sapiens) (Q03181 whole entry, looked up): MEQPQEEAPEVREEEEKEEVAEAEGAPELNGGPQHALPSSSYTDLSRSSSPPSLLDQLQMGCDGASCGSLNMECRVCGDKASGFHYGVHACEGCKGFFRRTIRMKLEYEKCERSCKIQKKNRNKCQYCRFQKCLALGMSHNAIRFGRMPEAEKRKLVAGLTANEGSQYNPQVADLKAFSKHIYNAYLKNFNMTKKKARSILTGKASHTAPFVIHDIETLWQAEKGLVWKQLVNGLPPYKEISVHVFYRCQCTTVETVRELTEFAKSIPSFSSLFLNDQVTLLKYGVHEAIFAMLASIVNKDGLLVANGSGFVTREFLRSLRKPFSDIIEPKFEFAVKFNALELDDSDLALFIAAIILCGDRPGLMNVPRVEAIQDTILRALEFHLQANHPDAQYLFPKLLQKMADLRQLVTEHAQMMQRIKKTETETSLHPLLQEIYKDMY
Sequence of Nucleoprotein (Lymphocytic choriomeningitis virus (strain Armstrong)) (P09992 whole entry, looked up): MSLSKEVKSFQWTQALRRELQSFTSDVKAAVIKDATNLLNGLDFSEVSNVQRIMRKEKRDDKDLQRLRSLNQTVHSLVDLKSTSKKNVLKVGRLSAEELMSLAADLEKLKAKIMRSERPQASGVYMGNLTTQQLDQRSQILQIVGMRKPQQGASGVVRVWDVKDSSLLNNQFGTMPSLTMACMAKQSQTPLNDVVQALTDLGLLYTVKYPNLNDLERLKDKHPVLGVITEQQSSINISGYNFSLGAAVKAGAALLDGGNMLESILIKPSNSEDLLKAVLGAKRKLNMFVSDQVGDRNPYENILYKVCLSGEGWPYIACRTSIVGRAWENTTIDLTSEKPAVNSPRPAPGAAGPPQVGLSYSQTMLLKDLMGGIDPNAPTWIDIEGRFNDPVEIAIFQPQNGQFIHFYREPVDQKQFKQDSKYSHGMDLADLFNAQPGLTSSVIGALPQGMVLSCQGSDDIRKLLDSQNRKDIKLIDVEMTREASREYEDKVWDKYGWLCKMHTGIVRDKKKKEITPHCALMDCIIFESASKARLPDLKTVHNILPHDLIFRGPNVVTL
Sequence of Alpha-galactosidase (Coffea arabica) (Q42656 whole entry, looked up): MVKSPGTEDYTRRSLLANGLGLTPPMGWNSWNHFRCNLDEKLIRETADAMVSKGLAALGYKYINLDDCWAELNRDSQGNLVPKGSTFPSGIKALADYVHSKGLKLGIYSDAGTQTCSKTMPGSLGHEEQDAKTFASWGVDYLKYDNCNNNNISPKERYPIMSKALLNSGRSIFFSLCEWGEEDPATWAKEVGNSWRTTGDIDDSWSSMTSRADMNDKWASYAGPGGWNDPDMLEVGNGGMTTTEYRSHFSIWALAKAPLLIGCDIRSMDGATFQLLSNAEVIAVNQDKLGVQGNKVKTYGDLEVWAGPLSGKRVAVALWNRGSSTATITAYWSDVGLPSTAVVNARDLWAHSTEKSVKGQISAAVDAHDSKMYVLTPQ
Sequence of Ubiquitin carboxyl-terminal hydrolase 1 (Homo sapiens) (O94782 whole entry, looked up): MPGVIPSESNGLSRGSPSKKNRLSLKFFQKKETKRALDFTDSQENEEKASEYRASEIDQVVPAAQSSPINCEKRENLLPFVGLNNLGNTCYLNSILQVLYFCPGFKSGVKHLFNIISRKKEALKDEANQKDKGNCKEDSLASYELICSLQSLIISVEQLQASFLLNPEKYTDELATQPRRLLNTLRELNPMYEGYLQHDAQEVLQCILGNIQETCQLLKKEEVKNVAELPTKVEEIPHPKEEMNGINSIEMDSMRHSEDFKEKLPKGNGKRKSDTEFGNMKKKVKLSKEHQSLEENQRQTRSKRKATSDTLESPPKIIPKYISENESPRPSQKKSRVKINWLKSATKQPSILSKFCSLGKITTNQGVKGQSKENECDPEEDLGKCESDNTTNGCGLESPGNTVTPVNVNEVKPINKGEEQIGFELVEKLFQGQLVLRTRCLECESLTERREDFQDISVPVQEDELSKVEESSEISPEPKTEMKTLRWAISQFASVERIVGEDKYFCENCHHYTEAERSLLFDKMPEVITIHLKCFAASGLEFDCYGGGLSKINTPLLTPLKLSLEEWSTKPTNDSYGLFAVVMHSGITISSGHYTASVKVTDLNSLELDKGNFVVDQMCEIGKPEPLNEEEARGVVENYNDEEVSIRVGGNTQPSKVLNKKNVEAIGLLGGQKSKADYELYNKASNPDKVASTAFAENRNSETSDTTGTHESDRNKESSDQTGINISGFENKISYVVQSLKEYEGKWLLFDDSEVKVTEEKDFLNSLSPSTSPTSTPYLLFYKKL

C1CCC2(CCCCO2)OC1
inactive: Potency [1] | Potency [2] | Potency [3] | Potency [4] | Potency [5]

COC(=O)CCC(=O)OC
inactive: activation [6] 2.67% | Potency [1] | Potency [2] | Potency [3] | Potency [4] | Potency [5]

CCCCCCC(=O)O
inactive: activation [6] -0.812% | Potency [1] | Potency [2] | Potency [3] | Potency [4] | Potency [5]

O=C(O)C1=CC(=C(c2ccc(O)c(C(=O)O)c2)c2ccc(O)c(C(=O)O)c2)C=CC1=O
inactive: outcome [7] | outcome [8] | outcome [9] | Potency [2] | Potency [3] | Potency [4] | Potency [5]

C/C=C/C=C/CCCCCCCO
inactive: Potency [1] | Potency [2] | Potency [3] | Potency [4] | Potency [5]

CC(C)Cn1c(=O)n(C)c(=O)c2[nH]cnc21
inactive: outcome [7] | outcome [8] | outcome [9] | Potency [2] | Potency [3] | Potency [4] | Potency [5]

CS(C)=O
inactive: activation [6] -2.1% | Potency [1] | Potency [2] | Potency [3] | Potency [4] | Potency [5]

CC[C@H]1CN2CCc3cc(OC)c(OC)cc3[C@H]2C[C@@H]1C[C@@H]1NCCc2cc(OC)c(OC)cc21
inactive: Potency [10]
active: Potency [11] 562 nM | Potency [2] 385 nM | Potency [3] 432 nM | Potency [4] 544 nM | Potency [5] 432 nM
